According to the supplement of paper PMC8387472:

compound: S=c1nc[nH]c2nc[nH]c12 [6-Mercaptopurine (6-MP) Monohydrate]; test: fraction of microhomology deletions among edited reads; higher = more MH deletions; details: mESC; 2uM; 72 h treatment, harvest day 5

Target	fraction of microhomology deletions among edited reads
20.0 (DMSO control at this site: 1-bp insertion 0.349, MH deletion 0.138, edited 0.084) TACAGGTGTAGACTGGTTACGTGGCTGCGGAATTGACTGGTTACGTGGCTGCGGAATTTTG	0.243
43.0 (DMSO control at this site: 1-bp insertion 0.134, MH deletion 0.714, edited 0.104) AGTTTAACTTACTCCGGCCAAAAAAGAACTGCACCTCTGGAGCGGGTTAGTGGTGGTGGTA	0.592
33.0 (DMSO control at this site: 1-bp insertion 0.008, MH deletion 0.771, edited 0.112) CATTAAGAGCAGCTGCCGGCCCCCAAGTGGACAGAGCTGGCCCTGCTGATTCAACAGTGCA	0.692

compound: CC(=O)O/N=C1\C(=O)N(Cc2cc(Cl)ccc2Cl)c2ccc(Cl)cc21; test: fraction of 1-bp insertions among edited reads; higher = more 1-bp insertion outcomes; details: mESC; 2uM; 72 h treatment, harvest day 5

Target	fraction of 1-bp insertions among edited reads
32.0 (DMSO control at this site: 1-bp insertion 0.03, MH deletion 0.85, edited 0.898) AGAAGTCCAGGATCAGGGGGACTGGGGTCGGGAGGGTGGGGCAGGAAGGAAGCCAGAATCA	0.00904
26.0 (DMSO control at this site: 1-bp insertion 0.518, MH deletion 0.262, edited 0.026) AGGGCGCGCCCCACGCACTCTGCGGCAAGTCCCTCTGCGGCAAGTCCTCGGCCCGGAAGAC	0.507
34.0 (DMSO control at this site: 1-bp insertion 0.184, MH deletion 0.385, edited 0.103) ATTATAGGACCCTGAGGGAGCAGAGATGTGGGAATGGGGGCCGAGCCAATTGTGATGTAAG	0.157
18.0 (DMSO control at this site: 1-bp insertion 0.114, MH deletion 0.789, edited 0.094) GCGCAAGTGCATAAGTTTTTCTTAAGGCGTGCCTTTAAGGCGTGCCTTTGTCGGTCCTGGA	0.0913
41.0 (DMSO control at this site: 1-bp insertion 0.022, MH deletion 0.754, edited 0.115) AAAGAGACAGCAGGTATGAATCCATCTTCCTGACCCTTGGGACCAGCCGGGGCAGTGAAGC	0.0367
15.0 GCGCCTCCAATGACCCAGTGGGATCCTACTCCATAATGGGATCCTGGGGATTCCTCGCTCC	0.254
47.0 (DMSO control at this site: 1-bp insertion 0.095, MH deletion 0.585, edited 0.118) GAGTGGTCCCGAGCCAGGAACTGTGTGTGTTGCAGGGGGGCAGTAACTCCCCAACTCCCTC	0.0999
35.0 (DMSO control at this site: 1-bp insertion 0.01, MH deletion 0.72, edited 0.098) CCACTTTTAGAGAGGGTGAAAATCATCAGTTATCATCAGGGCAACAAATTGCTTTCTCCTA	0.0261
16.0 (DMSO control at this site: 1-bp insertion 0.172, MH deletion 0.29, edited 0.05) CGGACTGCACACATGGGTAGGATCGTGCACGCGAGGTAGGATCGTGCACGCGAAGTTATTC	0.169
19.0 (DMSO control at this site: 1-bp insertion 0.121, MH deletion 0.101, edited 0.057) TCTGCAGGGGTCGGAACCCGGGGGCTAGGGCTATCCCGGGGGCTAGGGCTATTAGCGAACC	0.111
22.0 (DMSO control at this site: 1-bp insertion 0.573, MH deletion 0.229, edited 0.045) CTGATGGTTGAAGGATTTAGCCGGGGTCCTAGACGCCGGGGTCCTAGACGAAAGGGCCACG	0.62
38.0 (DMSO control at this site: 1-bp insertion 0.063, MH deletion 0.487, edited 0.17) GGGCTGGGTGCTAAAATGAGGAGCTCCAAGAAGACTGAGGTGAACCTGGAGGCCCCTGAGC	0.0549
5.0 (DMSO control at this site: 1-bp insertion 0.214, MH deletion 0.567, edited 0.105) CGCTGACCCGAGACCTACGCGAACCGAAATCGGCGACCGGTGCGCAAGCAGGGCTGGCGTC	0.204
1.0 (DMSO control at this site: 1-bp insertion 0.521, MH deletion 0.323, edited 0.141) GTGTCACAGTGCACGAGTGACGGGATAATGTGCTGACAGGTAATTGATAGGCTTCCAACTT	0.514
